According to paper PMC11006913:

Tests used:
Assay in all cases: PBM; 200 nM protein, PBS
Details in all cases: dsDNA, one strand shown
[1] = target: SHOX (Homo sapiens, UniProt O15266 103-189)
[2] = target: SHOX (Homo sapiens, UniProt O15266 103-189, R173C)
[3] = target: HOXD13 (Homo sapiens, UniProt P35453 263-343, T313R)
[4] = target: HOXD13 (Homo sapiens, UniProt P35453 263-343)
[5] = target: HOXD13 (Homo sapiens, UniProt P35453 263-343, T313A)
[6] = target: ALX3 (Homo sapiens, UniProt O95076 139-225, N203Q)
Sequence of ALX3 (Homo sapiens, UniProt O95076 139-225, N203Q) (O95076 139-225 N203Q): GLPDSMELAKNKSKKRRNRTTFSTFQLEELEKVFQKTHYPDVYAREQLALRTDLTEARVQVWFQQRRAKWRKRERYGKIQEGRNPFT

[7] = target: ALX3 (Homo sapiens, UniProt O95076 139-225)
Sequence of ALX3 (Homo sapiens, UniProt O95076 139-225) (O95076 139-225): as the sequence (O95076 139-225 N203Q) above, with Q65N counted along it

[8] = target: VAX1 (Homo sapiens, UniProt Q5SQQ9 86-172)
Sequence of VAX1 (Homo sapiens, UniProt Q5SQQ9 86-172) (Q5SQQ9 86-172): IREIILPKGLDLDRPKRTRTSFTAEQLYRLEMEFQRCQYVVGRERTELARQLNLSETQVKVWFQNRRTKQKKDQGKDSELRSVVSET

[9] = target: ALX3 (Homo sapiens, UniProt O95076 139-225, L168Q)
Sequence of ALX3 (Homo sapiens, UniProt O95076 139-225, L168Q) (O95076 139-225 L168Q): as the sequence (O95076 139-225 N203Q) above, with L30Q, Q65N counted along it

[10] = target: ALX3 (Homo sapiens, UniProt O95076 139-225, L168V)
Sequence of ALX3 (Homo sapiens, UniProt O95076 139-225, L168V) (O95076 139-225 L168V): as the sequence (O95076 139-225 N203Q) above, with L30V, Q65N counted along it

[11] = target: VAX1 (Homo sapiens, UniProt Q5SQQ9 86-172, T142I)
Sequence of VAX1 (Homo sapiens, UniProt Q5SQQ9 86-172, T142I) (Q5SQQ9 86-172 T142I): as the sequence (Q5SQQ9 86-172) above, with T57I counted along it

[12] = target: ALX3 (Homo sapiens, UniProt O95076 139-225, N203S)
Sequence of ALX3 (Homo sapiens, UniProt O95076 139-225, N203S) (O95076 139-225 N203S): as the sequence (O95076 139-225 N203Q) above, with Q65S counted along it

[13] = target: VAX1 (Homo sapiens, UniProt Q5SQQ9 86-172, K157R)
Sequence of VAX1 (Homo sapiens, UniProt Q5SQQ9 86-172, K157R) (Q5SQQ9 86-172 K157R): as the sequence (Q5SQQ9 86-172) above, with K72R counted along it

Sequence of HOXD13 (Homo sapiens, UniProt P35453 263-343) (P35453 263-343): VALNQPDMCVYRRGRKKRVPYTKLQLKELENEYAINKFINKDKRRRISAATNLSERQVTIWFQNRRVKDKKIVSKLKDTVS
Sequence of HOXD13 (Homo sapiens, UniProt P35453 263-343, T313R) (P35453 263-343 T313R): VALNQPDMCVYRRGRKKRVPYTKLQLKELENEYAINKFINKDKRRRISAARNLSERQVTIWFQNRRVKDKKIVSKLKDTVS
Sequence of SHOX (Homo sapiens, UniProt O15266 103-189, R173C) (O15266 103-189 R173C): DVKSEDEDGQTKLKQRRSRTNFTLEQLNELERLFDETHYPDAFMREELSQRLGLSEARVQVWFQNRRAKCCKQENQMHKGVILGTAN
Sequence of SHOX (Homo sapiens, UniProt O15266 103-189) (O15266 103-189): as the sequence (O15266 103-189 R173C) above, with C71R counted along it
Sequence of HOXD13 (Homo sapiens, UniProt P35453 263-343, T313A) (P35453 263-343 T313A): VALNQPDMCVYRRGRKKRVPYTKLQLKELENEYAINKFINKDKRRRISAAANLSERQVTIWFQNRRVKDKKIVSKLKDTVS

## CCCAGCGA
[1]
  binding signal: 7.15 upbm affinity estimate (log intensity, higher = more binding, comparable within an allelic series)
[2]
  binding signal: 7.2 upbm affinity estimate (log intensity, higher = more binding, comparable within an allelic series)

## CCGCGCCA
[1]
  binding signal: 7.12 upbm affinity estimate (log intensity, higher = more binding, comparable within an allelic series)
[2]
  binding signal: 7.11 upbm affinity estimate (log intensity, higher = more binding, comparable within an allelic series)

## AGCCACCG
[1]
  binding signal: 7.07 upbm affinity estimate (log intensity, higher = more binding, comparable within an allelic series)
[3]
  binding signal: 9.53 upbm affinity estimate (log intensity, higher = more binding, comparable within an allelic series)
[2]
  binding signal: 7.05 upbm affinity estimate (log intensity, higher = more binding, comparable within an allelic series)
[4]
  binding signal: 9.56 upbm affinity estimate (log intensity, higher = more binding, comparable within an allelic series)
[5]
  binding signal: 9.66 upbm affinity estimate (log intensity, higher = more binding, comparable within an allelic series)

## CCGGCGTC
[1]
  binding signal: 7.01 upbm affinity estimate (log intensity, higher = more binding, comparable within an allelic series)
[2]
  binding signal: 7.17 upbm affinity estimate (log intensity, higher = more binding, comparable within an allelic series)

## CGGTTGCC
[1]
  binding signal: 7.18 upbm affinity estimate (log intensity, higher = more binding, comparable within an allelic series)
[2]
  binding signal: 7.25 upbm affinity estimate (log intensity, higher = more binding, comparable within an allelic series)

## AGCTGTCC
[1]
  binding signal: 7.1 upbm affinity estimate (log intensity, higher = more binding, comparable within an allelic series)
[2]
  binding signal: 7.23 upbm affinity estimate (log intensity, higher = more binding, comparable within an allelic series)

## CTTGGCCC
[1]
  binding signal: 7.14 upbm affinity estimate (log intensity, higher = more binding, comparable within an allelic series)
[2]
  binding signal: 7.2 upbm affinity estimate (log intensity, higher = more binding, comparable within an allelic series)

## GGACGTCC
[1]
  binding signal: 7.52 upbm affinity estimate (log intensity, higher = more binding, comparable within an allelic series)
[6]
  binding signal: 7.88 upbm affinity estimate (log intensity, higher = more binding, comparable within an allelic series)
[2]
  binding signal: 7.3 upbm affinity estimate (log intensity, higher = more binding, comparable within an allelic series)
[7]
  binding signal: 7.9 upbm affinity estimate (log intensity, higher = more binding, comparable within an allelic series)
[8]
  binding signal: 7.88 upbm affinity estimate (log intensity, higher = more binding, comparable within an allelic series)
[9]
  binding signal: 7.79 upbm affinity estimate (log intensity, higher = more binding, comparable within an allelic series)
[10]
  binding signal: 7.85 upbm affinity estimate (log intensity, higher = more binding, comparable within an allelic series)
[11]
  binding signal: 7.46 upbm affinity estimate (log intensity, higher = more binding, comparable within an allelic series)
[12]
  binding signal: 7.79 upbm affinity estimate (log intensity, higher = more binding, comparable within an allelic series)
[13]
  binding signal: 7.64 upbm affinity estimate (log intensity, higher = more binding, comparable within an allelic series)

## AGCCGCCG
[1]
  binding signal: 7.12 upbm affinity estimate (log intensity, higher = more binding, comparable within an allelic series)
[3]
  binding signal: 9.48 upbm affinity estimate (log intensity, higher = more binding, comparable within an allelic series)
[2]
  binding signal: 7.19 upbm affinity estimate (log intensity, higher = more binding, comparable within an allelic series)
[4]
  binding signal: 9.52 upbm affinity estimate (log intensity, higher = more binding, comparable within an allelic series)
[5]
  binding signal: 9.57 upbm affinity estimate (log intensity, higher = more binding, comparable within an allelic series)

## CCCAGCGC
[1]
  binding signal: 7.21 upbm affinity estimate (log intensity, higher = more binding, comparable within an allelic series)
[3]
  binding signal: 9.41 upbm affinity estimate (log intensity, higher = more binding, comparable within an allelic series)
[2]
  binding signal: 7.13 upbm affinity estimate (log intensity, higher = more binding, comparable within an allelic series)
[4]
  binding signal: 9.38 upbm affinity estimate (log intensity, higher = more binding, comparable within an allelic series)
[5]
  binding signal: 9.56 upbm affinity estimate (log intensity, higher = more binding, comparable within an allelic series)

## AGGGCAGC
[1]
  binding signal: 6.98 upbm affinity estimate (log intensity, higher = more binding, comparable within an allelic series)
[3]
  binding signal: 9.54 upbm affinity estimate (log intensity, higher = more binding, comparable within an allelic series)
[2]
  binding signal: 7.18 upbm affinity estimate (log intensity, higher = more binding, comparable within an allelic series)
[4]
  binding signal: 9.49 upbm affinity estimate (log intensity, higher = more binding, comparable within an allelic series)
[5]
  binding signal: 9.66 upbm affinity estimate (log intensity, higher = more binding, comparable within an allelic series)
